In PubChem BioAssay (Tox21):
Records with an inconclusive call do not appear. Where a call stands in place of a potency, no number is given. Activity calls are given as the source filed them. Calls come from the whole dose curve; as a rule, active = well fitted activation curve with a large enough effect in the repeat runs; inconclusive = weak or mixed curves; inactive = no such curve, though single readings can be large or run the other way.

Assay: qHTS assay for small molecules that induce genotoxicity in human embryonic kidney cells expressing luciferase-tagged ATAD5 (AID 651632); note: nearly all actives have a fitted effect of over 15% in size
Details: HEK293T ATAD5-luciferase induction, 16 h; series mostly up to 83.3 µM
From the text: U.S. Tox21 Program National Center for Advancing Translational Sciences [NCATS] NIH Chemical Genomics Center [NCGC] U.S. Environmental Protection Agency [EPA] National Institutes of Environmental Health Sciences [NIEHS] National Toxicology Program [NTP] U.S. Food and Drug Administration [FDA] Tox21 Assay Overview: As cancer cells divide rapidly and during every cell division they need to duplicate their genome by DNA replication. The failure to do so results in the cancer cell death. Based on this concept, many chemotherapeutic agents were developed but have limitations such as low efficacy and severe side effects etc. A new cell based assay was developed to find the compounds that effectively block DNA replication either by directly damaging DNA or by inhibiting other cellular mechanisms. Enhanced Level of Genome Instability Gene 1 (ELG1; human ATAD5) protein levels increase in response to various types of DNA damage. Using a luciferase reporter-gene tagged with ATAD5, a cell-based assay [developed by Kyungjae Myung, NHGRI, NIH] was used to measure the induction of ATAD5 in human embryonic kidney cells (HEK293T). So, increase in luciferase activity can be used to identify the compounds that cause genetic stress.
Tox21 Assay Protocol Summary: For genotoxicity screening, 2,000 cells in 5 uL/well were dispensed into white, solid-bottom 1536-well plates using a Multidrop Combi (Thermo Scientific) dispenser. Following transfer of 23 nL compound or DMSO vehicle by a pin tool, the plates were incubated 16 hr at 37C and 5% CO2. 5 ul Amplite (AAT Bioquest, Inc.) was then added to each plate and following 30 min incubation at room temperature, luciferase activity was quantified on a ViewLux CCD-based plate reader.
With `CC(COC(C)(C)C)OCCCO` (stereo not given) the Potency was “inactive”. With `CC(=O)c1ccc2c(c1)Cc1ccccc1-2` the Potency was “inactive”. With `CC(C)(C)c1n[nH]c(=S)n(N)c1=O` the Potency was “inactive”. With `Cc1ccccc1N=O` the Potency was “inactive”. For `NCCS`, the Potency was “inactive”. For `CC(=C(CCOC(=O)C(C)C)SSC(CCOC(=O)C(C)C)=C(C)N(C=O)Cc1cnc(C)nc1N)N(C=O)Cc1cnc(C)nc1N`, the Potency was “inactive”. In the case of `O=C1c2cccc3c2[C@H](CCC3)CN1[C@@H]1CN2CCC1CC2`, the Potency is reported as “inactive”. With `CCCC/C=C\CCCCCCCCCC=O` the Potency was “inactive”. For `Cc1cc(Cl)c(C)cc1Cl`, the Potency was “inactive”. In the case of `c1ccc2nccnc2c1`, the Potency is reported as “inactive”. In the case of `CCOC(=O)c1ccc(OC(=O)CCCCCN=C(N)N)cc1`, the Potency is reported as “inactive”. For `O=C(NCCN1CCOCC1)c1ccc(Cl)cc1`, the Potency was “inactive”. In the case of `O=C(O)c1cc(Br)c(O)c(Br)c1`, the Potency is reported as “inactive”. With `C#CC(C)N(C)C(=O)Nc1ccc(Cl)cc1` (stereo not given) the Potency was “inactive”. In the case of `O=C(OCC1(COC(=O)c2cccnc2)CCCC(COC(=O)c2cccnc2)(COC(=O)c2cccnc2)C1O)c1cccnc1`, the Potency is reported as “inactive”. In the case of `Cc1cccc2nccnc12`, the Potency is reported as “inactive”. In the case of `CN(C)c1ccc(C=O)cc1`, the Potency is reported as “inactive”. In the case of `CCC(C=O)CC`, the Potency is reported as “inactive”. In the case of `COc1ccc2c(c1)C(=O)N(CCc1ccc(S(=O)(=O)NC(=O)NC3CCCCC3)cc1)C(=O)C2(C)C`, the Potency is reported as “inactive”. In the case of `Cc1cccc(C)c1OCC(C)N` (stereo not given), the Potency is reported as “inactive”. In the case of `CCN1CCc2nc(N)oc2CC1`, the Potency is reported as “inactive”. With `O=C1c2ccccc2C(=O)c2cc(S(=O)(=O)O)ccc21` the Potency was “inactive”. For `COCCOCCOCCOCCOCCO`, the Potency was “inactive”. In the case of `O=C1CCCC(=O)O1`, the Potency is reported as “inactive”. In the case of `CC(C)C[C@H](NC(=O)CNC(=O)[C@H](Cc1ccc(O)cc1)NC(=O)[C@H](CO)NC(=O)[C@H](Cc1c[nH]c2ccccc12)NC(=O)[C@H](Cc1cnc[nH]1)NC(=O)[C@@H]1CCC(=O)N1)C(=O)N[C@@H](CCCN=C(N)N)C(=O)N1CCC[C@H]1C(=O)NCC(N)=O` (stereo in doubt), the Potency is reported as “inactive”. For `CCCCCCOc1ccccc1C(N)=O`, the Potency was “inactive”. With `COc1cc2c(cc1OC)[C@@H]1CC(=O)[C@@H](CC(C)C)CN1CC2` the Potency was “inactive”. With `COc1cc(C(=S)N2CCOCC2)cc(OC)c1OC` the Potency was “inactive”. In the case of `O=C(CCN1CCN(CCO)CC1)N1c2ccccc2Sc2ccc(C(F)(F)F)cc21`, the Potency is reported as “inactive”. In the case of `CCOC(=O)[C@H](CCc1ccccc1)N[C@@H](C)C(=O)N1C(=O)N(C)C[C@H]1C(=O)O`, the Potency is reported as “inactive”. With `Cc1ccccc1OCC(O)CO` (stereo not given) the Potency was “inactive”. For `NNc1nnc(NN)c2ccccc12`, the Potency was “inactive”. For `Cc1ccc(S(=O)(=O)O)c(C)c1`, the Potency was “inactive”. For `O=C(O)c1ccc(Cl)cc1Cl`, the Potency was “inactive”. For `CC(C)CCCC(C)(C)O`, the Potency was “inactive”. In the case of `CCCC/C=C/C=C\C=O`, the Potency is reported as “inactive”. In the case of `O=C(CCNNC(=O)c1ccncc1)NCc1ccccc1`, the Potency is reported as “inactive”. With `O=C(NCCc1c[nH]c2ccccc12)c1cccnc1` the Potency was “inactive”. For `CC(=O)CCCCn1c(=O)c2c(ncn2C)n(C)c1=O`, the Potency was “inactive”. For `C[C@H](N)[C@H](O)c1cccc(O)c1`, the Potency was “inactive”.
